PubChem BioAssay (NCATS)
Inconclusive results are not listed. A number with no mark means an inactive call. Calls of active or inactive are those of the source. Calls come from the whole dose curve; as a rule, active = well fitted cell-killing curve with a large enough effect; inconclusive = small, poorly fitted or top-dose-only effect, or effect the other way; inactive = flat fitted curve, though single readings scatter.

Experiment: qHTS for Inhibitors of Ubiquitin-specific Protease USP2a Using CHOP2 as the Reporter: Cytotox Assay (AID 652170); note: nearly all actives have a fitted effect of over 70% in size
Details: HCT116 viability, CellTiter-Glo luminescence, 72 h; series mostly up to 46.1 µM; activity change, negative = cytotoxicity: at the top concentration
From the text: Homeostasis of cellular proteins is maintained through a combination of synthesis and degradation. The pathway that accounts for the majority of protein degradation is the ubiquitin-proteasomal pathway. Ubiquitin (Ub) is highly conserved in all cells and the generation of a multi-Ub chain typically targets proteins for degradation by the proteasome. However, ubiquitination is highly reversible and dynamic. Deubiquitination, the reverse process, is catalyzed through the action of enzymes referred to as isopeptidases or deubiquitinating enzymes (DUBs). This group of enzymes is collectively responsible for maintaining adequate pools of free ubiquitin and regulating the ubiquitination status of cellular proteins. The class of DUBs referred to as the ubiquitin-specific proteases (USP) family functions endoproteolytically to cleave Ub chains from a wide range of protein substrates. USP2a deubiquitinates fatty acid synthase (FASN) which has recently been identified as an emerging oncology target. To identify inhibitors of USP2a a cell-free qHTS assay was employed. Confirmed qHTS active compounds were tested for cytoxicity in HCT116 cells (human colon cancer cells) using the Cell Titer Glo luciferase-coupled ATP detection system from Promega. This assays monitors cell proliferation by quantitating the amount of ATP present by luciferase, which in the presence of ATP converts […]. A compound that inhibits cell proliferation would result in a decrease in luminescence. The data were normalized to control columns representing maximum signal (cells with DMSO) and background (no cells with DMSO). The cells were cultured in DMEM with 10% FBS and plated in white solid-bottom tissue-culture treated plates. NIH Molecular Libraries Probe Centers Network [MLPCN] NIH Chemical Genomics Center [NCGC] MLSCN Grant: MH079852 PI Name: Benjamin Nicholson, Progenra Inc, Malvern, PA
5 uL of HCT116 (600 cells/well) were plated into a 1536 well plate and then incubated for 6 hr at 37 deg C, 5% CO2. Compounds are added through pinning before the plate is incubated for 72 hr at 37 deg C, 5% CO2. Then, 3 uL of Cell Titer Glo is added, the plate is left at RT for 10 min, before luminescence is detected using the ViewLux.
Potency is the fitted concentration of half-maximal effect.

Structure (SMILES)	activity change, negative = cytotoxicity [%]	Potency
Cc1ccc(S(=O)(=O)Nc2cnccc2C(=O)Nc2ccc(-n3cncn3)cc2)cc1	18.3	
Cc1ccc(-c2cc(C(=O)Nc3ccc(-n4cncn4)cc3)c3ccccc3n2)cc1C	22.1	
NS(=O)(=O)c1ccc(Nc2nc(-c3ccccc3)cs2)cc1	4.98	
COc1ccc(Cl)cc1C(=O)Nc1nc(-c2ccccc2)cs1	10.5	
Cc1ccc(-c2cc(C(=O)N3CC[S+](=O)([O-])CC3)c3ccccc3n2)cc1C	20.6	
Cc1cccc(NC(=O)c2cc(-c3ccc(C)c(C)c3)nc3ccccc23)c1	-6.65	
O=C(Cc1ccc2ccccc2c1)Nc1ccc(S(=O)(=O)Nc2nccs2)cc1	-3.86	
Cc1ccc(-c2cc(C(=O)Nc3ccccc3)c3ccccc3n2)cc1C	-10.5	
Cc1ccc(-c2cc(C(=O)Nc3ccc(S(=O)(=O)NCc4nccs4)cc3)c3ccccc3n2)cc1C	-0.363	
Cc1ccc(S(=O)(=O)NCC(=O)Nc2nc(-c3ccccc3)cs2)cc1	-0.551	
O=C(Nc1ccc(S(=O)(=O)Nc2nccs2)cc1)c1cccc2ccccc12	3.9	
Cc1ccc([S+](=O)([O-])n2cc(-c3ccc(-c4ccccc4)cc3)c3ccccc32)cc1	8.59	
CC(C)Oc1ccccc1C(=O)Nc1nc(-c2ccccc2)cs1	-17	
Cc1ccc(NC(=O)c2ccncc2NS(=O)(=O)c2ccc(C)cc2)cc1	-20	
COc1ccc(NS(=O)(=O)c2ccc(C)cc2)cc1C(=O)Nc1nc(-c2ccccc2)cs1	-17.9	
Clc1nc(CN2CCOCC2)nc2sc3c(c12)CCCC3	9.39	
CC1(C)CC(C(=O)Nc2ccc([S+](=O)([O-])Nc3nccs3)cc2)C1	1.42	
Cc1ccc(S(=O)(=O)Nc2ccccc2C(=O)Nc2cccc(-c3ccccc3)c2)cc1		16.6 µM (active)
COc1ccc(NC(=O)c2cc(-c3ccc(C)c(C)c3)nc3ccccc23)cc1	11.9	
COc1ccccc1C(=O)Nc1nc(-c2ccccc2)cs1	8.16	

Structure (SMILES)	activity change, negative = cytotoxicity [%]	Potency
Cc1ccc(S(=O)(=O)Nc2cnccc2C(=O)Nc2ccccc2)cc1	-3.63	
O=C(Nc1nc(-c2ccccc2)cs1)c1ccccc1S(=O)(=O)Nc1nccs1	-17.1	
Cc1ccc(-c2cc(C(=O)Nc3ccccc3C)c3ccccc3n2)cc1C	-9.98	
COc1cc(C(=O)Nc2nc(-c3ccccc3)cs2)ccc1NS(=O)(=O)c1ccc(C)cc1	-18.8	
COc1ccc(OC)c(C(=O)Nc2nc(-c3ccccc3)cs2)c1	2.09	
Cc1ccc(-c2cc(C(=O)NCC[S+](=O)([O-])O)c3ccccc3n2)cc1C	-7.03	
O=S(=O)(Nc1nccs1)c1ccc(Nc2nc(-c3ccccc3)cs2)cc1	-6.95	
Cc1ccc(-c2cc(C(=O)Nc3ccc(S(=O)(=O)Nc4ccc(C#N)cc4)cc3)c3ccccc3n2)cc1C	-12.4	
Cc1noc(C)c1S(=O)(=O)Nc1cnccc1C(=O)Nc1nc(-c2ccccc2)cs1	2.82	
CC(C)(C)C1CCC(C(=O)Nc2ccc(S(=O)(=O)Nc3nccs3)cc2)CC1 (stereo not given)	-22.7	
CC(=O)NS(=O)(=O)c1ccc(NC(=O)c2cc(-c3ccc(C)c(C)c3)nc3ccccc23)cc1	8.92	
Cc1ccc(S(=O)(=O)Nc2ccccc2C(=O)Nc2ncc(-c3ccccc3)s2)cc1		18.7 µM (active)
Cc1ccc(S(=O)(=O)Nc2cnccc2C(=O)Nc2ccncc2)cc1	10.2	
COc1ccc(-c2csc(NC(=O)c3ccccc3NS(=O)(=O)c3ccc(C)cc3)n2)cc1		18.7 µM (active)
COc1ccc(C(=O)Nc2nc(-c3ccccc3)cs2)c(OC)c1	12	
Cc1ccc(S(=O)(=O)Nc2cncc(C(=O)Nc3nc(-c4ccccc4)cs3)c2)cc1	30.6	
O=C(Nc1ccc(S(=O)(=O)Nc2nc(-c3ccccc3)cs2)cc1)c1ccc2ccccc2c1	2.6	
Cc1ccc(-c2cc(C(=O)Nc3cccc(Cl)c3)c3ccccc3n2)cc1C	8.01	
Cc1ccc(S(=O)(=O)Nc2cnccc2C(=O)Nc2nc(-c3ccncc3)cs2)cc1	11.6	
O=C(Nc1nc(-c2ccccc2)cs1)c1ccncc1NS(=O)(=O)c1ccc(N2CCCC2=O)cc1	4.61	
